# Activity calls are given as the source filed them. Unless noted, the rule behind the calls is not given here.
# Tests used:
# [1] = compound effects on lung adenocarcinoma cell viability – A549, calcein-AM fluorescence, 48 h, basal, profiling panel (AID 1162); details: higher = more signal; note: test concentration not given here
# [2] = compound effects on differentiated 3T3-L1 adipocyte viability – cell-based, 3T3-L1 adipocytes, calcein-AM fluorescence, 48 h, basal, profiling panel (AID 1163); details: 3T3-L1 adipocytes viability, higher = more signal; note: test concentration not given here
# [3] = compound effects on hepatocellular carcinoma cell viability – HepG2, calcein-AM fluorescence, 48 h, basal, profiling panel (AID 1164); details: higher = more signal; note: test concentration not given here
# [4] = compound effects on multiple myeloma cell viability – MM1S, calcein-AM fluorescence, 48 h, basal, profiling panel (AID 1165); details: higher = more signal;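 note: viability of MM1S multiple myeloma cells under basal unstimulated conditions; test concentration not given here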
# [5] = calcein-AM signal in unstimulated myeloma cells – cell-based, calcein-AM fluorescence, 48 h, PK04 Diversity Set, profiling panel (AID 1166); details: RPMI8226 myeloma viability, higher = more signal;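 note: cells grown under basal conditions without added stimulus; test concentration not given here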
# [6] = JC-1 mitochondrial signal, unstimulated HepG2 cells – cell-based, JC-1 fluorescence, 24 h, 100 nL compound, profiling panel (AID 1167); details: HepG2 mitochondrial potential, higher = more signal; note: test concentration not given here
# [7] = JC-1 mitochondrial signal, unstimulated adipocytes – cell-based, JC-1 fluorescence, 3T3-L1 adipocytes, 24 h, 100 nL compound, profiling panel (AID 1168); details: JC-1 mitochondrial fluorescence, higher = more signal, called active from +8 up or from −8 down; note: test concentration not given here
# [8] = JC-1 mitochondrial signal, unstimulated myeloma cells – cell-based, JC-1 fluorescence, RPMI8226, 24 h, 100 nL compound, profiling panel (AID 1169); details: JC-1 mitochondrial potential fluorescence, higher = more signal; note: test concentration not given here
# [9] = JC-1 mitochondrial signal, unstimulated MM1S myeloma – cell-based, JC-1 fluorescence, 24 h, 100 nL compound, profiling panel (AID 1170); details: MM1S mitochondrial potential, higher = more signal; note: test concentration not given here
# [10] = resazurin metabolic signal in A549 cells – cell-based, resazurin fluorescence, 24 h, PK04 Diversity Set, profiling panel (AID 1171); details: A549 viability, higher = more signal, called active from +8 up or from −8 down; note: test concentration not given here
# [11] = resazurin metabolic signal in HepG2 cells – cell-based, resazurin fluorescence, 24 h, PK04 Diversity Set, profiling panel (AID 1172); details: HepG2 viability, higher = more signal; note: test concentration not given here
# [12] = budding yeast growth changes without added modifier – OD600, strain BY4716, 24 h, basal condition, primary screen (AID 1173); details: S. cerevisiae BY4716 growth, OD600, 24 h; higher = more signal, called active from +8 up or from −8 down
# [13] = viability profiling in MM1S myeloma cells – cell-based, resazurin fluorescence, basal, 24 h, PK04 Diversity Set, profiling panel (AID 1174); details: higher = more signal, called active from +8 up or from −8 down; note: test concentration not given here
# [14] = target: Dihydroorotate dehydrogenase (quinone), mitochondrial (Plasmodium falciparum (isolate 3D7)) (UniProt Q08210); assay: inhibition of P. falciparum DHODH – biochemical, C-terminal His tag, absorbance 600 nm, primary screen (AID 1175); details: PfDHODH enzyme, DCIP absorbance 600 nm; higher = more signal, called active from +8 up or from −8 down;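 note: recombinant parasite enzyme with a five histidine tag at its C terminus; test concentration not given here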
# [15] = inhibition of PAO1 biofilm formation – strain PAO1, LB-PBS medium, absorbance 600 nm, primary screen (AID 1176); note: test concentration not given here; details: P. aeruginosa PAO1 growth/biofilm, A600, 12 h; higher = more signal
# [16] = growth modulation of vineyard yeast isolate – strain RM11-1a, OD600, basal, 24 h, primary screen (AID 1177);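 note: cultures grown under basal conditions with no added stressor; test concentration not given here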; details: S. cerevisiae RM11-1a growth, OD600, 24 h; higher = more signal, called active from +8 up or from −8 down
# [17] = growth of efflux-deficient E. coli DRC39 – strain DRC39, OD650, 24 h, E. coli filamentation inducers, primary screen (AID 1178);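 note: growth measured as culture turbidity by optical density at 650 nm; test concentration not given here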; details: E. coli DRC39 acrAB, higher = more signal, called active from +8 up or from −8 down
# [18] = growth of efflux-deficient E. coli DRC39 – strain DRC39, OD650, 48 h, E. coli filamentation inducers, primary screen (AID 1179);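 note: screen aims at cell division blockers that make cells filament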; details: E. coli DRC39 delta-acrAB growth, higher = more signal, called active from +8 up or from −8 down
# [19] = viability profiling in RPMI8226 myeloma cells – cell-based, resazurin fluorescence, basal, 24 h, PK04 Diversity Set, profiling panel (AID 1180); details: higher = more signal;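 note: RPMI8826 multiple myeloma cell line at 5000 cells per well; test concentration not given here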
# [20] = target: E3 ubiquitin-protein ligase XIAP (Homo sapiens) (UniProt P98170); assay: small molecules binding XIAP protein – biophysical, small-molecule microarray, fluorescence 635 nm, primary screen (AID 1181); details: higher = more signal;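 note: score merges 667 nm emission and signal to noise over triplicate slides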
# E3 ubiquitin-protein ligase XIAP (Homo sapiens), sequence (P98170 whole entry, looked up): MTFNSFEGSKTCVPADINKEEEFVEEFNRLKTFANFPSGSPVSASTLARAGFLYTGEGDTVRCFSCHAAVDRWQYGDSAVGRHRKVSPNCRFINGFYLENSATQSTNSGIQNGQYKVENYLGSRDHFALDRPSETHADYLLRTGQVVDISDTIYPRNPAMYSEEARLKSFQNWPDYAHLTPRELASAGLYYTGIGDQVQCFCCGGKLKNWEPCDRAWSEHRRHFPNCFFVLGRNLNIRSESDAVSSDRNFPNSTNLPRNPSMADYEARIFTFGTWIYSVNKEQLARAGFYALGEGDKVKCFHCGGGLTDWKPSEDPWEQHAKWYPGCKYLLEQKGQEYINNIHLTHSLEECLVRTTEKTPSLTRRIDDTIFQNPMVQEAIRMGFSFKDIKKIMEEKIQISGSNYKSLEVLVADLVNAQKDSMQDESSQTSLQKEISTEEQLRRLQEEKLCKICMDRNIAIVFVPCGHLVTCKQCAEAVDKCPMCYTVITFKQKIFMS
# Dihydroorotate dehydrogenase (quinone), mitochondrial (Plasmodium falciparum (isolate 3D7)), sequence (Q08210 whole entry, looked up): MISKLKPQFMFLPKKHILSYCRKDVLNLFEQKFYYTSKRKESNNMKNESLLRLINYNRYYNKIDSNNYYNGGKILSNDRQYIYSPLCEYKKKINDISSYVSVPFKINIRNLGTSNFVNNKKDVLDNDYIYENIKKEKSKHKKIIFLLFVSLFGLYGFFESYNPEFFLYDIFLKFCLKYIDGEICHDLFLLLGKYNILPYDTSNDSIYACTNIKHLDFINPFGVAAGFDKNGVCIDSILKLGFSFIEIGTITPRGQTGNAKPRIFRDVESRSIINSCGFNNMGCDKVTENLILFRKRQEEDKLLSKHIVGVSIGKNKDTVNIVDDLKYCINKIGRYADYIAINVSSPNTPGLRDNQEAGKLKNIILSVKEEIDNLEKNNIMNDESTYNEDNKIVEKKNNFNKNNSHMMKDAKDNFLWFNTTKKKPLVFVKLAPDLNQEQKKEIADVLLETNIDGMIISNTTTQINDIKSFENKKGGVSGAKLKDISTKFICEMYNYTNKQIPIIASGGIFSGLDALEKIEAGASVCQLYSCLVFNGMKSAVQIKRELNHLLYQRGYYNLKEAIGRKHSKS
Compound,z-score [1],z-score [2],z-score [3],z-score [4],z-score [5],z-score [6],z-score [7],z-score [8],z-score [9],z-score [10],z-score [11],z-score [12],z-score [13],composite z-score [14],z-score [15],z-score [16],z-score [17],z-score [18],z-score [19],composite z-score [20]
O=C(N1CCOCC1)[C@@]1(Cc2ccccc2)COC(c2ccc(OCCCO)cc2)=N1,-0.114,0.893,-0.985,-1.6,-0.907,-1.12,0.0409 (inactive),-0.856,-0.095,0.628 (inactive),-0.395,-3.37 (inactive),0.13 (inactive),-0.641 (inactive),0.565 (inactive),-0.428 (inactive),1.26 (inactive),0.284 (inactive),1.15,0.081
CCCC=C(CCC)[C@@H](NC(=O)OCC(C)C)c1ccc(C(=O)OC)cc1,0.732,-0.196,0.0516,0.753,0.528,-0.345,-1.53 (inactive),-0.0219,-1.32,0.293 (inactive),1.78,0.463 (inactive),0.287 (inactive),-0.456 (inactive),0.523 (inactive),-0.578 (inactive),0.386 (inactive),-0.0328 (inactive),0.754,0.0651
CC(C)(C)OC(=O)CC[C@@]1(C(=O)NCCN2CCOCC2)N=C(c2ccc(OCCCO)cc2)O[C@@H]1c1ccccc1CN=[N+]=[N-],-0.34,-0.502,0.463,-0.0725,-0.749,0.777,-0.916 (inactive),-0.29,-0.586,0.973 (inactive),0.535,-0.51 (inactive),-0.743 (inactive),-0.918 (inactive),-0.0988 (inactive),-0.922 (inactive),-0.407 (inactive),-0.721 (inactive),-0.28,-0.0559
Cc1ccc(S[C@]2(C(=O)NC3CC3)CC(=O)N(C(C)C)[C@@H]2c2ccc(CO)cc2I)cc1,1.22,1.07,-0.722,-2.31,-2.82,2.11,-0.578 (inactive),-0.114,-2.21,0.954 (inactive),0.0662,-3.47 (inactive),-2.29 (inactive),-0.632 (inactive),-0.227 (inactive),-2.02 (inactive),0.741 (inactive),0.617 (inactive),-2.37,-0.02
COC(=O)[C@]1(Cc2ccccc2)N=C(c2ccc(OCCCO)cc2)O[C@@H]1c1ccccc1CN=[N+]=[N-],-3.63,0.748,-5.37,-3.55,-3.97,-2.4,-0.876 (inactive),-1.12,-1.34,-4.59 (inactive),-4.19,-0.813 (inactive),-8.88 (active),1.94 (inactive),1.84 (inactive),2.72 (inactive),1.28 (inactive),-0.88 (inactive),-7.14,0.0159
CC1CC/C=C\[C@H]2OC34C=CCN(CCN5CCOCC5)C(=O)[C@H]3N(CCCO)C(=O)[C@@H]4C2C(=O)O1 (stereo not given in full),-0.451,0.483,-0.723,1.22,0.42,-0.734,-0.711 (inactive),0.741,0.649,-0.467 (inactive),-0.505,0.356 (inactive),-0.431 (inactive),0.199 (inactive),0.233 (inactive),0.296 (inactive),-0.47 (inactive),-0.496 (inactive),-0.479,0.158
C[C@]1(C(=O)O)c2ccccc2C(=O)N(Cc2cc(F)cc(C(F)(F)F)c2)[C@H]1c1ccc(CO)cc1,0.653,0.658,-0.577,0.471,0.792,-0.23,0.235 (inactive),0.383,-0.703,1.27 (inactive),0.646,-1.43 (inactive),0.449 (inactive),-0.215 (inactive),1.01 (inactive),-1.33 (inactive),0.434 (inactive),-0.808 (inactive),1.4,-0.167
COCCOC(=O)N1C(=O)[C@@]2(c3cc(C#CCC(C(=O)OC)C(=O)OC)ccc31)[C@H](c1ccc(O)cc1)N1[C@H](c3ccccc3)[C@H](c3ccccc3)OC(=O)[C@H]1[C@@H]2C(=O)Nc1nc2ccccc2s1,-0.451,0.982,-0.0867,0.121,-0.6,-1.18,-1.98 (inactive),-0.164,0.0358,0.066 (inactive),0.623,-0.146 (inactive),-1.05 (inactive),-1 (inactive),0.321 (inactive),0.559 (inactive),-0.709 (inactive),-0.961 (inactive),-0.157,-0.138

# Reference: PubChem BioAssay
